These results are taken from PubChem BioAssay (NCATS).

A short description of assay [1]: qHTS for Inhibitors of Plasmodium falciparum (DD2) proliferation (AID 504314).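 Further: parasite DNA measured by SYBR Green fluorescence after red cell lysis; plate controls were DMSO vehicle for no effect and artemisinin wells for full effect.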 The method in brief:
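Fluorescence read-out (ex 485/em 535 nm) of SYBR Green-stained parasite DNA quantifies intraerythrocytic growth. Cultures at 0.3% parasitemia and 2.5% hematocrit were treated for 72 h; data normalized to DMSO and 0.29 uM artemisinin wells.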

Assay [2] in a line: qHTS for Inhibitors of Plasmodium falciparum (7G8) proliferation (AID 504316). Further: nearly all actives have a fitted effect of over 65% in size. Further: potency means the concentration at half of the fitted maximal effect.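 On activity change, negative = inhibition: series mostly up to about 6.7 µM; 0% = DMSO vehicle and -100% = 0.29 µM artemisinin full kill.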 The method in brief:
(§1)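 Erythrocytes infected with P. falciparum line (0.3% parasitemia, 2.5% hematocrit final) incubated with compounds 72 h at 37 °C, 5% CO2; SYBR Green lysis buffer added, fluorescence read next day. Normalized to 0.29 uM artemisinin and DMSO.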
On the technique in general: qHTS replaces the single test concentration by a dilution series.

The nature of assay [3]: qHTS for Inhibitors of Plasmodium falciparum (HB3) proliferation (AID 504318). Further: nearly all actives have a fitted effect of over 60% in size. Further: potency means the concentration at half of the fitted maximal effect.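 On activity change, negative = inhibition: 0% = DMSO vehicle and -100% = artemisinin control.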 The method in brief:
as §1

A short description of assay [4]: qHTS for Inhibitors of Plasmodium falciparum (CP250) proliferation (AID 504320).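 Further: plate controls were DMSO vehicle for no effect and 0.29 µM artemisinin control for full effect.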 The method in brief: as §1
In assay [5] the target is Atrial natriuretic peptide receptor 1 (Homo sapiens) (UniProt P16066). The assay is described as follows: Natriuretic polypeptide receptor (hNpr1) antagonism - Pilot CMLD screen (AID 1347052; calls by dose curve;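 further: HEK293 cells with hNpr1 stimulated by hNppA peptide at 0.1 nM; cGMP level read as GloSensor luciferase luminescence after agonist stimulation; series mostly up to about 9.2 µM; on the % scale 0 is the no-effect control and ±100 the full control effect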).
Sequence of Atrial natriuretic peptide receptor 1 (Homo sapiens) (P16066 whole entry, looked up): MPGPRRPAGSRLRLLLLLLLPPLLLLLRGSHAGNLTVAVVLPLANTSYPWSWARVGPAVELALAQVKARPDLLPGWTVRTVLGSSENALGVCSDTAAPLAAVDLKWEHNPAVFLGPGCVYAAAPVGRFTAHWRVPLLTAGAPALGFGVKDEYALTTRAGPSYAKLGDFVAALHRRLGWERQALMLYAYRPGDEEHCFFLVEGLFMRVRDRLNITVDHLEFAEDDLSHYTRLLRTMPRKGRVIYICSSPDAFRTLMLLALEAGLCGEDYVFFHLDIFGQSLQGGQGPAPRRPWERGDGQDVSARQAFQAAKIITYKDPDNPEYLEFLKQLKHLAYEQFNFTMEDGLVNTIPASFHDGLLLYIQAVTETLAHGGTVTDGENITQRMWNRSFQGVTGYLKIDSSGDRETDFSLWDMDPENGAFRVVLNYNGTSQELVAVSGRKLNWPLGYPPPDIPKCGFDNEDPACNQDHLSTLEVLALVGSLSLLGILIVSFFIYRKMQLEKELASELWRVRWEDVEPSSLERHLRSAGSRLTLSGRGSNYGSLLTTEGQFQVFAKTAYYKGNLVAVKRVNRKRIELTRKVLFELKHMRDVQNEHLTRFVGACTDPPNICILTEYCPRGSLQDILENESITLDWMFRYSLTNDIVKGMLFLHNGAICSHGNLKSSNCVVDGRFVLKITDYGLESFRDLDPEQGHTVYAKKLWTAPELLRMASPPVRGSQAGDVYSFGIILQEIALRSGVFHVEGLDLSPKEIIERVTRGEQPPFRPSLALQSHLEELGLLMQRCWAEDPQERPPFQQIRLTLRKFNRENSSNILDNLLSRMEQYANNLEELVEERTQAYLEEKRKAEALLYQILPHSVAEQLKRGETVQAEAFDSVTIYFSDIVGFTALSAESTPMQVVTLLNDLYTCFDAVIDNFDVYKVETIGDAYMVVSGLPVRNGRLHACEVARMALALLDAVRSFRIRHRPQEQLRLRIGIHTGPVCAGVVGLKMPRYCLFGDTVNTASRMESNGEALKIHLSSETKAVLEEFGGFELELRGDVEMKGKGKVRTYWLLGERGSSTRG
Assay [6] has as its target Cytochrome P450 3A4 (Homo sapiens) (UniProt P08684). The assay is described as follows: qHTS Assay for Activators of Cytochrome P450 3A4 (AID 885). Further: nearly all actives have a fitted effect of over 65% in size. In a few lines: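 Quantitative HTS format: compounds preincubated with 20nM human CYP3A4 and Luciferin-PPXE substrate at KM, reaction started by NADPH regeneration, stopped after 60 min, luciferase luminescence read 20 min later.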

Assay [7] deals with Cytochrome P450 2C19 (Homo sapiens) (UniProt P33261). The assay is described as follows: qHTS Assay for Inhibitors and Substrates of Cytochrome P450 2C19 (AID 899). Further: nearly all actives have a fitted effect of over 60% in size. Further: potency means the concentration at half of the fitted maximal effect. On activity, negative = inhibition: on the % scale 0 is the no-effect control and ±100 the full control effect. The method in brief: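 Luminescence readout of luciferin formed from 10uM Luciferin-H EGE (KM level) by 5 nM CYP2C19 in 50mM KPO4. 60 min NADPH-driven reaction at 37C after 10 min compound preincubation; data scaled to 57uM ketoconazole inhibition.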
Sequence of Cytochrome P450 2C19 (Homo sapiens) (P33261 whole entry, looked up): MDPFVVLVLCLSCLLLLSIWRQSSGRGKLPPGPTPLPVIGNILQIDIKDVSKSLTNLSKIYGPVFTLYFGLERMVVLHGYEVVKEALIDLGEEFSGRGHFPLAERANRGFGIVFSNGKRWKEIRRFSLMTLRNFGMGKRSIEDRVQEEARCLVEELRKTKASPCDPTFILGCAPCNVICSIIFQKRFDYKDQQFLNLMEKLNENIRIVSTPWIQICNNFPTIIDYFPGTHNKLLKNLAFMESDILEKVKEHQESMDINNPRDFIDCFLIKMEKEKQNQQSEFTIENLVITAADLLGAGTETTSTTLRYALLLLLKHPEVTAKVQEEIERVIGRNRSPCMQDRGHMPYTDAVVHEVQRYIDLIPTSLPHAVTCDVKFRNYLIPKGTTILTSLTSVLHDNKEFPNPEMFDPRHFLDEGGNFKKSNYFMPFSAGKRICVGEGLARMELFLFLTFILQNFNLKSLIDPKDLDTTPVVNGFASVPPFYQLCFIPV

Assay [8] has as its target Cytochrome P450 2C9 (Homo sapiens) (UniProt P11712). The assay is described as follows: qHTS Assay for Inhibitors and Substrates of Cytochrome P450 2C9 (AID 883). Further: on the % scale 0 is the no-effect control and ±100 the full control effect; nearly all actives have a fitted effect of over 60% in size. In a few lines: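 Luminescent read-out of deoxyluciferin hydroxylation, normalized to 57uM sulphaphenazole (AC100). Reaction: 10nM enzyme, 100uM Luciferin-H (equal to KM), 25mM KPO4, 10 min compound preincubation, then 60 min with NADPH regeneration, both at 37C.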

Assay [9] addresses Cytochrome P450 2D6 (Homo sapiens) (UniProt P10635). The assay is described as follows: qHTS Assay for Inhibitors and Substrates of Cytochrome P450 2D6 (AID 891).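 Further: luciferin methyl ether substrate demethylated by CYP2D6 with NADPH regeneration; on the % scale 0 is the no-effect control and ±100 the full control effect; nearly all actives have a fitted effect of over 60% in size.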 The method in brief:
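Human CYP2D6 (5 nM) with 30 uM Luciferin-ME EGE (at Km) in 100 mM KPO4, compound preincubated 10 min, then NADPH regeneration system for 60 min at room temperature. Luciferin read by luminescence; normalized to 1.43 uM quinidine.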

Results filed as inconclusive are left out. Where a structure was tested more than once in an assay, its records may differ in their call. The source made the active and inactive calls. Unless noted, the call rests on the fitted dose curve; in most records, active means well fitted curve in the direction sought with a large enough effect; inconclusive means small, poorly fitted or top-dose-only effect, or another doubt; inactive means no such curve, though single readings can be large; an effect the other way counts as inactive or inconclusive.

Sequence of Cytochrome P450 3A4 (Homo sapiens) (P08684 whole entry, looked up): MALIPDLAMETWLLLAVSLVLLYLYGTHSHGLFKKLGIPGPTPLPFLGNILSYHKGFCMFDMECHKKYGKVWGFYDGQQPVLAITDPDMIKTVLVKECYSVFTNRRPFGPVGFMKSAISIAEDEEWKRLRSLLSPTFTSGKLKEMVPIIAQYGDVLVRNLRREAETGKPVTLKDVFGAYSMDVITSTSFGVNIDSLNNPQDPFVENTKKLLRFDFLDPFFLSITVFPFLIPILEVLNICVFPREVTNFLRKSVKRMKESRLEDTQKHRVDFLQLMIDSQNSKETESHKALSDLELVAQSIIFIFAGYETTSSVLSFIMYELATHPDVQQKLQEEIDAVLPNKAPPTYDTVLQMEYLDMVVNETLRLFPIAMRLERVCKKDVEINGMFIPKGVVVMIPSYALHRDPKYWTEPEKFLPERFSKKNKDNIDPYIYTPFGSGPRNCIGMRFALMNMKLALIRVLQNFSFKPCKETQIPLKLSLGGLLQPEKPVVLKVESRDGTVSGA
Sequence of Cytochrome P450 2D6 (Homo sapiens) (P10635 whole entry, looked up): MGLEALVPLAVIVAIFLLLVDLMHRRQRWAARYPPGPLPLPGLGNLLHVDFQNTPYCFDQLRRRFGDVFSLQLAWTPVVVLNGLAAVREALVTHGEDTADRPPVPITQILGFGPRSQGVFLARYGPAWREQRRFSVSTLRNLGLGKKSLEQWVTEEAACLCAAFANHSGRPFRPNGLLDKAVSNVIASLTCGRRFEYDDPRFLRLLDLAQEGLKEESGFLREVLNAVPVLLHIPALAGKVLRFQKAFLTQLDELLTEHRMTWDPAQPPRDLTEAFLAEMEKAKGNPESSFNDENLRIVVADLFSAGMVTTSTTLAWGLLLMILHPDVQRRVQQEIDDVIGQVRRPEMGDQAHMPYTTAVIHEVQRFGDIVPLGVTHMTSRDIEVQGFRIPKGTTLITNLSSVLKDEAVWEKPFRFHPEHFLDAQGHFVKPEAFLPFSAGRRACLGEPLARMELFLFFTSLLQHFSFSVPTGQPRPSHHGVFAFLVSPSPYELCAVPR
Sequence of Cytochrome P450 2C9 (Homo sapiens) (P11712 whole entry, looked up): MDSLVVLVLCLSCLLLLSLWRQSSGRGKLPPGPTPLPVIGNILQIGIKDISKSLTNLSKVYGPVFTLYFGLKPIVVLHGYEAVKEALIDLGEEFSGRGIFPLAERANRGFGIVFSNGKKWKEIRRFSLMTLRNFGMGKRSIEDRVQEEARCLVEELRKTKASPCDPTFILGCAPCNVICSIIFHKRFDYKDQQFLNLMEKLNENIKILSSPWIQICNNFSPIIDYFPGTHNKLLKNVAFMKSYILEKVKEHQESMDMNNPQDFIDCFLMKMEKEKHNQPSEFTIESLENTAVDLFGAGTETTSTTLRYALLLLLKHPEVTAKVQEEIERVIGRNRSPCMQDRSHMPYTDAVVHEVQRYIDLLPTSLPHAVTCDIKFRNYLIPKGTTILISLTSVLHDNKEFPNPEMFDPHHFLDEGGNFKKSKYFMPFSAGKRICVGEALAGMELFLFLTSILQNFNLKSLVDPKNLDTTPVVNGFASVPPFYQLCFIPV

On to `C[C@@H]1C(c2ccccc2)CC(=O)C(=O)C[C@@H]1C(=O)N1CCCC1` (some centres not stated), for which the Potency entry in [1], in assay [2], in assay [3], in assay [4] and in assay [5] was “inactive” each time.

For the compound `C=CCOC(=O)C1(C(NC(=O)OC)c2ccccc2)C(=O)Cc2ccccc21` (configuration not stated), the Potency entry in assay [1], in [2], in assay [4] and in assay [5] was “inactive” each time.

As to `O=C1OC2(CCCCC2)CC2=C1[C@H]1O[C@](c3ccsc3)(Cc3ccccc31)O2`, the Potency result in assay [1], in assay [2], in [4] and in [5] was “inactive” throughout.

Consider `COCCN1C(=O)C2=C(C1=O)C1N(C)c3ccccc3[C@@]13C[C@@H](CO)N(C(C)=O)C3=N2` (some centres not stated), for which the Potency entry in [1], in [2], in [3], in [4] and in assay [5] was “inactive” each time.

With `C[C@@H]1C=CCCO[C@]12C(=O)N(Cc1ccc(F)cc1)c1ccccc12`, the Potency entry in [1], in [2], in assay [3], in [4] and in assay [5] was “inactive” in each case.

Take `COCCN1C(=O)N[C@@H](CCc2ccccc2)[C@H](C(C)=O)[C@H]1C`: the Potency entry in assay [1], in [2], in [3], in assay [4] and in assay [5] was “inactive” throughout.

For the compound `CCCCCCCC1=Cc2ccccc2C(CC(C)=O)N1C(=O)OC` (configuration not stated), the activity change, positive = activation in [6] is -59.5% [at 11.4 µM] (inactive). Also, the Potency in assay [7] is 2510 nM (active); in [2] it was 1.69 µM (active) and inactive; in assay [3], 1690 nM (active). The Potency entry in [1] and in [5] was “inactive” in each case.

`CCN(CC)CCCN1C=C2C(=O)C(C)(OC(=O)C3CCCC3)C(=O)C=C2C=C1c1ccsc1` (configuration not stated): in assay [1], the activity, negative = inhibition is -4.1% [at 1.12 µM] (inactive). Moreover, the Potency result in assay [2], in assay [3], in assay [4] and in assay [5] was “inactive” each time.

Regarding `C[C@H]1Cc2c(-c3ccccc3)nc3c(c2CO1)CN(C(=O)NCc1ccco1)CC3`, the activity, negative = inhibition in [1] is 0.465% [at 1.12 µM] (inactive). For the same compound, the Potency entry in assay [2], in assay [3], in assay [4] and in [5] was “inactive” throughout.

On to `COc1cccc([C@@H]2Oc3ccc(Br)cc3C(=O)[C@@H]2OC(=O)N[C@H](C)C2CCCCC2)c1`, for which the Potency result in assay [1], in assay [2], in assay [3], in assay [4] and in assay [5] was “inactive” each time.

Take `C=C(CC(=O)OC)C[C@]1(CC(=O)OC)CC2(CC=C(C)C)C(=O)C(C(=O)c3ccccc3)=C(OC(=O)c3ccc(Br)cc3)C(CC=C(C)C)(C1)C2=O` (some centres not stated): the activity change, negative = inhibition in [8] is 7.13% [at 11.4 µM] (inactive); in assay [9] it was -5% [at 11.4 µM] (inactive). Also, the activity change, positive = activation in assay [6] is -37.5% [at 11.4 µM] (inactive). In addition, the activity, negative = inhibition in assay [7] was 79.8% [at 11.4 µM] (inactive). The Potency result in [1], in assay [2], in assay [3], in assay [4] and in assay [5] was “inactive” in each case.

Turning to `COC1=CC2C(=O)C(C(c3ccccc3)C2C)C1(O)c1cccc(OC)c1` (configuration not stated), the Potency result in assay [1], in assay [2], in [3], in assay [4] and in assay [5] was “inactive” each time.

In the case of `COC1=C[C@H](C(=O)NCCNC(C)=O)[C@@]2(C)Cc3ccccc3[C@@H]2CC1=O`, the Potency result in assay [1], in assay [2], in assay [3], in assay [4] and in [5] was “inactive” throughout.

For the compound `CC(=O)Nc1ccc(S(=O)(=O)N2CCc3nc(-c4ccccc4)c4c(c3C2)CO[C@@H](C)C4)cc1`, the activity, negative = inhibition in assay [1] is -1.41% [at 1.12 µM] (inactive). Further, the Potency entry in assay [2], in assay [3], in [4] and in [5] was “inactive” each time.

Consider `C[C@@H]1CC[C@H]2C(=O)O[C@@H](Cc3ccccc3)CN2[C@@H]1c1ccc(Br)cc1`, for which the Potency entry in assay [1], in [2], in assay [3], in assay [4] and in assay [5] was “inactive” each time.

In the case of `COC(=O)[C@@H]1C[C@@]23C(=NN=C(SC)C2Nc2ccccc23)N1C(C)=O` (some centres not stated), the Potency entry in assay [1], in [2], in [3], in [4] and in [5] was “inactive” in each case.

With `CCN1C(=NCCCCO)N[C@@H](CCc2ccccc2)[C@H](C(=O)OC)[C@H]1C`, the Potency entry in assay [1], in [2], in assay [3], in assay [4] and in [5] was “inactive” throughout.

On to `C=CCOC(=O)C(C(C)=O)[C@@H](NC(=O)OC)c1ccc(F)cc1` (some centres not stated), for which the Potency result in assay [1], in [2], in assay [3], in assay [4] and in assay [5] was “inactive” each time.

Regarding `Cc1cc2c(c(=O)o1)[C@H]1O[C@](c3ccsc3)(Cc3cc(C#N)ccc31)O2`, the Potency result in assay [1], in [2], in assay [3], in assay [4] and in assay [5] was “inactive” throughout.

Take `COC(=O)CCCC1=CC2=CC(=O)C(C)(OC(=O)c3cccs3)C(=O)C2=CN1CC(C)C` (configuration not stated): the Potency entry in [1], in assay [2], in assay [3], in [4] and in [5] was “inactive” throughout.

Take `COc1cccc([C@H]2Oc3ccc(OC)cc3C(=NO[C@@H](C)c3cc(-c4c(C)cc(C)cc4C)no3)[C@H]2O)c1`: the Potency result in [1], in [2], in [3], in assay [4] and in [5] was “inactive” each time.

As for `CC(=O)OC[C@H]1O[C@H](C#CC2=CCCCC2)C=C[C@H]1OC(C)=O`, the Potency entry in assay [1], in assay [2], in [3], in assay [4] and in [5] was “inactive” in each case.

In the case of `CCCCc1cc2c(cn1)=C(OC(=O)c1cnc3ccccc3n1)C(C)(OC(=O)CC)C(=O)C=2` (configuration not stated), the activity, negative = inhibition in assay [1] is 2.28% [at 1.12 µM] (inactive). Besides, the Potency in [2] is 1.69 µM (active). Further, the Potency entry in [4] and in [5] was “inactive” throughout.

In the case of `COC(=O)NC(c1ccccc1)C1(C(=O)OC)C(=O)Cc2ccccc21` (configuration not stated), the Potency entry in assay [1], in [2], in assay [3], in assay [4] and in assay [5] was “inactive” throughout.
